Data published in PubChem BioAssay (NCI).
The panel holds about 83,000 compounds, 20% with a hit somewhere; the sample as a whole holds those more often.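 Treatment: one concentration, 48 hours, 96-well format. Scoring: percent growth, with anything below 10 considered active.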 The source made the active and inactive calls.

Columns and labels:
Assay in all cases: NCI-60 one-dose screen, 48 h (100 = growth as untreated, 0 = no growth, -100 = all killed)
Conditions in all cases: 10 µM unless noted
DU-145 prostate = test system: DU-145 prostate
K-562 leukemia = test system: K-562 leukemia
MALME-3M melanoma = test system: MALME-3M melanoma
MDA-MB-231 breast = test system: MDA-MB-231 breast
RXF 393 renal = test system: RXF 393 renal
SF-268 CNS = test system: SF-268 CNS
SF-295 CNS = test system: SF-295 CNS
SF-539 CNS = test system: SF-539 CNS
UACC-257 melanoma = test system: UACC-257 melanoma
M14 melanoma = test system: M14 melanoma
HCT-15 colon = test system: HCT-15 colon
HT29 colon = test system: HT29 colon
SNB-75 CNS = test system: SNB-75 CNS
SNB-19 CNS = test system: SNB-19 CNS
U251 CNS = test system: U251 CNS
PC-3 prostate = test system: PC-3 prostate
SK-MEL-5 melanoma = test system: SK-MEL-5 melanoma
UACC-62 melanoma = test system: UACC-62 melanoma
LOX IMVI melanoma = test system: LOX IMVI melanoma
SK-MEL-28 melanoma = test system: SK-MEL-28 melanoma

Measured: growth

Clc1cccc(Cl)c1/C=C/c1cc(/C=C/c2c(Cl)cccc2Cl)[nH]n1
inactive: DU-145 prostate 17% | K-562 leukemia 12% | MALME-3M melanoma 60.1% | MDA-MB-231 breast 13.1% | SF-268 CNS 53.2% | SF-295 CNS 20.9% | UACC-257 melanoma 58.6% | HCT-15 colon 27.7% | HT29 colon 10.7% | SNB-75 CNS 11% | SNB-19 CNS 25.9% | U251 CNS 20.3% | PC-3 prostate 30.8% | SK-MEL-5 melanoma 22.9% | UACC-62 melanoma 38.8% | LOX IMVI melanoma 46.3% | SK-MEL-28 melanoma 46.2%
active: RXF 393 renal 6.46% | SF-539 CNS -43.7% | M14 melanoma 5.51%

CCc1ccccc1-n1c(-c2ccc(Cl)cc2)cc(-c2ccc(OC)cc2)c(C#N)c1=O
inactive: DU-145 prostate 94.6% | K-562 leukemia 101% | MALME-3M melanoma 148% | MDA-MB-231 breast 92.7% | RXF 393 renal 97.5% | SF-268 CNS 93.4% | SF-295 CNS 93.2% | SF-539 CNS 102% | UACC-257 melanoma 112% | M14 melanoma 93.4% | HCT-15 colon 99.6% | HT29 colon 103% | SNB-75 CNS 93% | SNB-19 CNS 105% | U251 CNS 114% | PC-3 prostate 84.1% | SK-MEL-5 melanoma 101% | UACC-62 melanoma 89.1% | LOX IMVI melanoma 89.6% | SK-MEL-28 melanoma 109%

COCN1CCC2N(COC)CCC3N(COC)CCC1N23 (stereo not given)
inactive: DU-145 prostate 111% | K-562 leukemia 111% | MALME-3M melanoma 134% | MDA-MB-231 breast 94.1% | RXF 393 renal 112% | SF-268 CNS 104% | SF-295 CNS 113% | SF-539 CNS 101% | UACC-257 melanoma 98.8% | M14 melanoma 98% | HCT-15 colon 104% | HT29 colon 105% | SNB-75 CNS 90.8% | SNB-19 CNS 93.6% | U251 CNS 102% | PC-3 prostate 102% | SK-MEL-5 melanoma 109% | UACC-62 melanoma 94.3% | LOX IMVI melanoma 101% | SK-MEL-28 melanoma 106%

Clc1cccc(Cl)c1C(Nc1nc2ccccc2s1)Nc1nc2ccccc2s1
inactive: DU-145 prostate 131% | K-562 leukemia 79.6% | MALME-3M melanoma 123% | MDA-MB-231 breast 104% | RXF 393 renal 104% | SF-268 CNS 105% | SF-295 CNS 143% | SF-539 CNS 93.6% | UACC-257 melanoma 102% | M14 melanoma 122% | HCT-15 colon 83.6% | HT29 colon 108% | SNB-75 CNS 80.8% | SNB-19 CNS 99.1% | U251 CNS 94.7% | PC-3 prostate 74.2% | SK-MEL-5 melanoma 88.4% | UACC-62 melanoma 95.7% | LOX IMVI melanoma 86.1% | SK-MEL-28 melanoma 109%

CC(C)CCC[C@@H](C)[C@H]1CC[C@H]2[C@@H](Nc3ccc(O)cc3)CCC[C@]12C
inactive: DU-145 prostate 96.5% | K-562 leukemia 105% | MALME-3M melanoma 133% | MDA-MB-231 breast 109% | RXF 393 renal 70.6% | SF-268 CNS 80.2% | SF-295 CNS 98.5% | SF-539 CNS 17.5% | UACC-257 melanoma 42.2% | M14 melanoma 102% | HCT-15 colon 70.8% | HT29 colon 89.5% | SNB-75 CNS 75.8% | SNB-19 CNS 111% | U251 CNS 91.8% | PC-3 prostate 33.5% | SK-MEL-5 melanoma 97.9% | UACC-62 melanoma 76.5% | LOX IMVI melanoma 34.7% | SK-MEL-28 melanoma 97.9%

N#Cc1c(-c2ccccn2)[nH]c(=S)[nH]c1=O
inactive: DU-145 prostate 105% | K-562 leukemia 97% | MALME-3M melanoma 108% | MDA-MB-231 breast 117% | RXF 393 renal 110% | SF-268 CNS 101% | SF-295 CNS 99.1% | SF-539 CNS 97.3% | UACC-257 melanoma 109% | M14 melanoma 97.6% | HCT-15 colon 96.7% | HT29 colon 96% | SNB-75 CNS 105% | SNB-19 CNS 126% | U251 CNS 99.8% | PC-3 prostate 103% | SK-MEL-5 melanoma 106% | UACC-62 melanoma 118% | LOX IMVI melanoma 104% | SK-MEL-28 melanoma 112%

COc1cccc2c1C(=O)c1c(O)c3c(c(O)c1C2=O)CC(O)(/C(C)=N/NC(=O)CCCCC(=O)N/N=C(\C)C1(O)Cc2c(O)c4c(c(O)c2C(OC2CC(N)C(O)C(C)O2)C1)C(=O)c1c(OC)cccc1C4=O)CC3OC1CC(N)C(O)C(C)O1 (stereo not given)
active: DU-145 prostate -47.4% [5 µM] | K-562 leukemia -51.8% [5 µM] | MALME-3M melanoma -66.9% [5 µM] | MDA-MB-231 breast -2.21% [5 µM] | RXF 393 renal -55.4% [5 µM] | SF-268 CNS -31.3% [5 µM] | SF-295 CNS -35.3% [5 µM] | SF-539 CNS -41.8% [5 µM] | UACC-257 melanoma -34.3% [5 µM] | M14 melanoma -57.1% [5 µM] | HT29 colon -68.9% [5 µM] | SNB-75 CNS -67.7% [5 µM] | SNB-19 CNS -8.14% [5 µM] | U251 CNS 2.32% [5 µM] | PC-3 prostate -40.4% [5 µM] | SK-MEL-5 melanoma -89% [5 µM] | UACC-62 melanoma -93% [5 µM] | LOX IMVI melanoma 1.34% [5 µM] | SK-MEL-28 melanoma -76.5% [5 µM]
inactive: HCT-15 colon 13.8% [5 µM]

N[C@@H](CCCCNCC(=O)O)C(=O)O
inactive: DU-145 prostate 103% | K-562 leukemia 100% | MALME-3M melanoma 97.6% | MDA-MB-231 breast 89.1% | RXF 393 renal 108% | SF-268 CNS 102% | SF-295 CNS 100% | SF-539 CNS 92.7% | UACC-257 melanoma 101% | M14 melanoma 104% | HCT-15 colon 98.8% | HT29 colon 116% | SNB-75 CNS 84.1% | SNB-19 CNS 99.2% | U251 CNS 99.9% | PC-3 prostate 121% | SK-MEL-5 melanoma 101% | UACC-62 melanoma 94.4% | LOX IMVI melanoma 100% | SK-MEL-28 melanoma 104%
